Assay outcomes (PubChem BioAssay)
Hits are enriched below; roughly 19% of the tested compounds scored in any of these assays.
TDP1 block = inhibitors of human tyrosyl-DNA phosphodiesterase TDP1; recombinant TDP1, AlphaScreen DNA substrate cleavage; Potency, µM (top dose mostly 130 µM), for the others: at the highest dose activity change, negative = inhibition, hits mostly inhibitors; hit rate 0.28% among 350,000; AID 485290; note: nearly all actives have a fitted effect of over 40% in size
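AlphaScreen read-out: signal falls as enzyme removes the 3' tyrosine-FITC from a 5'-biotinylated DNA oligo (15 nM, 5 min, RT). Enzyme was E. coli-made recombinant Tdp1 at 1 nM, exposed to compound for 15 min beforehand; beads 10 ug/ml, 10 min.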
TDP1 cell CPT = growth inhibition of DT40 Tdp1-/-;hTDP1 cells with camptothecin (screen for TDP1 inhibitors). chicken DT40 Tdp1-/-;hTDP1 cells + 20 nM CPT, ATP luminescence, 48 h. Potency, µM (highest dose often 46.2 µM), without a hit: at the highest dose activity change, negative = growth inhibition, usual class: inhibitors. hit rate 12% among 420,000; note: nearly all actives have a fitted effect of over 55% in size
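Chicken DT40 Tdp1-/- cells complemented with human TDP1, 400 cells/well, exposed to compounds plus 20 nM camptothecin for at least 48 h at 37 C; viability read as ATP content by CellTiter-Glo luminescence.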
TDP1 cell noCPT = qHTS for Inhibitors of human tyrosyl-DNA phosphodiesterase 1 (TDP1): qHTS in cells in absence of CPT. Potency, µM (titrated, usually from 46.2 µM), without a hit: at the highest dose activity change, negative = growth inhibition, usual class: inhibitors. DT40 Tdp1-/- hTDP1 cells, no CPT, ATP luminescence, 48 h. AID 686978, 2013. hit rate 15% among 420,000; note: nearly all actives have a fitted effect of over 55% in size
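Chicken DT40 Tdp1-/- cells stably complemented with human TDP1 were seeded at 400 cells/well with DMSO in place of 20 nM camptothecin. After compound pinning, cells grew at least 48 hr at 37 °C; viability read by CellTiter-Glo luminescence.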
RORg inh = blocks mouse ROR gamma transcriptional activity; P51450; Drosophila S2 Gal4-RORgamma UAS-luciferase reporter, 20 h; Potency, µM (doses to about 53.6 µM), without a hit: at the highest dose activity change, negative = inhibition, usual class: inhibitors; hit rate 5.4% among 310,000; AID 2551; note: nearly all actives have a fitted effect of over 60% in size
Target sequence (P51450 whole entry, looked up, the tested form may be a part): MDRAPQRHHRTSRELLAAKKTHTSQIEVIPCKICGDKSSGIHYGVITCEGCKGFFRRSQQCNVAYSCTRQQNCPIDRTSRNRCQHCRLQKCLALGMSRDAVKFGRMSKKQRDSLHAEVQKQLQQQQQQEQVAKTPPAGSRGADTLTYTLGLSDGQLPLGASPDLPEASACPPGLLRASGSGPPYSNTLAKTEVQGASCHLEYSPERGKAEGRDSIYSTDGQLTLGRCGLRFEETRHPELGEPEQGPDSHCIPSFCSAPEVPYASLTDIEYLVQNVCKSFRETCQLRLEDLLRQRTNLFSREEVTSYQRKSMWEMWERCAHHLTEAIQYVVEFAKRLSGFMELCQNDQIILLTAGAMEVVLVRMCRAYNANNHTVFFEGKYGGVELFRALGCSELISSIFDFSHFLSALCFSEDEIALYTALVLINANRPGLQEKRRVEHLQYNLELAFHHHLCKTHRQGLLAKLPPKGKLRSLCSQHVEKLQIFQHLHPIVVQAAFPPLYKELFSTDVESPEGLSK
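Read-out: Photinus luciferase luminescence; inhibitors lower reporter signal. Insect Schneider cells with Gal4-ROR gamma fusion under metallothionein promoter, UAS reporter; 700 uM final copper sulfate induction, 20 hr, ambient temperature.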
VP16 counter = counter-screen for ROR gamma inhibitors: Gal4-VP16 reporter. Drosophila S2 Gal4-VP16 UAS-luciferase, luminescence, 20 h. Potency, µM (series often up to 53.6 µM), without a hit: at the top dose activity, negative = inhibition, usual class: inhibitors. hit rate 3.5% among 310,000;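 note: Gal4-VP16 expression switched on by copper sulfate through the metallothionein promoter; nearly all actives have a fitted effect of over 50% in size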
* = called active by the depositor; [ ] = another dose, or the depositor's remark. Calls come from the whole dose curve; as a rule, active = well fitted curve in the direction sought with a large enough effect; inconclusive = small, poorly fitted or top-dose-only effect, or another doubt; inactive = no such curve, though single readings can be large; an effect the other way counts as inactive or inconclusive. % is set by controls: 0 for no effect and ±100 for the full control effect; potency is the fitted concentration of half-maximal effect.

For COc1ccc(-c2nc(-c3ccccn3)ncc2S(C)(=O)=O)cc1 the results were TDP1 block 6%, TDP1 cell CPT 5%, TDP1 cell noCPT -1%, RORg inh -21% and VP16 counter 8%.
CC(=O)c1cccc(N(CC(=O)Nc2ccc(F)cc2F)S(C)(=O)=O)c1 was read as TDP1 block 4%, TDP1 cell CPT -2%, TDP1 cell noCPT -5%, RORg inh 4% and VP16 counter inconclusive.
For CCc1ccc(-n2c(C)n[nH]c2=S)cc1 the results were TDP1 cell CPT 4%, TDP1 cell noCPT 3%, RORg inh 10µM* and VP16 counter inconclusive.
Cc1nc2c(o1)C(=O)c1ccccc1C2=Nc1ccccc1 was read as TDP1 cell CPT 2.3µM* and TDP1 cell noCPT 2.1µM*.
For C=C1C(=O)[C@@]23[C@H](O)C[C@@H]4C(C)(C)CC[C@H](O)[C@@]4(C)[C@@H]2CC[C@@H]1[C@H]3O the results were TDP1 block 3%, TDP1 cell CPT 1µM*, TDP1 cell noCPT 0.82µM*, RORg inh 2.8µM* and VP16 counter 5.6µM*.
For O=C(CSc1nc2c(oc3ccccc32)c(=O)n1-c1ccccc1)Nc1ccc(F)c(Cl)c1 the results were TDP1 block -1%, TDP1 cell CPT inconclusive and TDP1 cell noCPT 13µM*.
O=C(NCc1ccccc1)/C(=C/c1ccc(OC(F)F)cc1)c1ccccc1 was read as TDP1 block -3%, TDP1 cell CPT inconclusive, TDP1 cell noCPT inconclusive, RORg inh inconclusive and VP16 counter inconclusive.
`COc1ccc(N2CCN(C(c3ccco3)c3sc4nc(C)nn4c3O)CC2)cc1` (configuration not stated) gave TDP1 block 0%, TDP1 cell CPT 2%, TDP1 cell noCPT -25%, RORg inh 10% and VP16 counter 2%.
Screening O=C(NCc1nnnn1-c1ccc(Cl)cc1)c1ccc(Br)o1 returned TDP1 cell CPT 2% and TDP1 cell noCPT -29%.
Screening Cc1cc2nc(/C(C#N)=C\c3ccc(-c4ccccc4C(=O)O)o3)[nH]c2cc1C returned TDP1 cell CPT 1%, TDP1 cell noCPT -15%, RORg inh inconclusive and VP16 counter 17%.
`CCCCn1c(N)c(N(CCC(C)C)C(=O)CSc2nnc(Nc3ccccc3)s2)c(=O)[nH]c1=O` gave TDP1 block 8%, TDP1 cell CPT -25%, TDP1 cell noCPT -13%, RORg inh 9% and VP16 counter -9%.
`O=C(NN=Cc1cc(Cl)ccc1[N+](=O)[O-])c1cccc2ccccc12` gave TDP1 cell CPT inconclusive and TDP1 cell noCPT -29%.
`Cc1cccc(-c2oc3ccc(-c4ccc5c(c4)OCO5)cc3c2-c2ccc(OC3CCCCO3)cc2)c1` (configuration not stated) gave TDP1 cell CPT -19% and TDP1 cell noCPT -11%.
For COC(=O)N/N=C\c1ccccc1OC/C=C/c1ccccc1 the results were TDP1 block 4%[56.1 µM], TDP1 cell CPT inconclusive, TDP1 cell noCPT inconclusive, RORg inh inconclusive and VP16 counter 18%.
`COC(=O)c1nnn(-c2nonc2N)c1CSCCO` gave TDP1 block -4%, TDP1 cell CPT 1%, TDP1 cell noCPT -2%, RORg inh -25% and VP16 counter 3%.
For CC(NC(=S)NC(=O)c1cccs1)c1ccccc1 (configuration not stated) the results were TDP1 block 3%, TDP1 cell CPT -6% and TDP1 cell noCPT 18µM*.
FC(F)(F)Oc1ccc(Nc2nc(N3CCOCC3)nc(N3CCOCC3)n2)cc1 was read as TDP1 block 0%, TDP1 cell CPT 18µM*, TDP1 cell noCPT 16µM*, RORg inh 6% and VP16 counter -2%.
O=C(NCCN1CCOCC1)c1cc(Cl)ccc1Cl was read as TDP1 block 3%, TDP1 cell CPT -8%, TDP1 cell noCPT 17%, RORg inh 4% and VP16 counter 1%.
